Source: PubChem
PNC inhibitor – High Content Assay for Compounds that inhibit the Assembly of the Perinucleolar Compartment; activity change (PNC), negative = inhibition, % at 10 µM; 140,000 compounds, 3.1% hits; PC3M PTB-GFP, PNC prevalence imaging, 16 h; hits give low values;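 active = readout at or below -70, meaning at least 70% loss of cells showing the perinucleolar compartment, a nuclear body marking cancer cells; inconclusive = readout between -30 and a set limit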
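PC3M cells stably expressing PTB-GFP, 750–1000 cells/well, treated 16 h at 37 °C with compound (23 nl of library stock), in duplicate. After paraformaldehyde fixation and Hoechst stain, imaged at 20x; PNC prevalence scored by image analysis.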
Tau fibril ThT – qHTS for Inhibitors of Tau Fibril Formation, Thioflavin T Binding | Microtubule-associated protein tau (Homo sapiens), P10636 | recombinant tau K18 P301L, heparin-induced fibrillization, ThT fluorescence | Potency, µM (highest dose often 57.4 µM), usual class: inhibitors | 270,000 compounds, 2.1% hits | AID 1460, 2008; note: nearly all actives have a fitted effect of over 55% in size
Target sequence (P10636 561-689 P618L limits assumed): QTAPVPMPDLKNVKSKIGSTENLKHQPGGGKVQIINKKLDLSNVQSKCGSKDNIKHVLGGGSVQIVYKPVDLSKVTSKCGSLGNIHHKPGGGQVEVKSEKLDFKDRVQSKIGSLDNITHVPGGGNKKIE
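Tau K18 P301L fragment (15 uM unlabeled plus 0.24 uM Alexa 594-labeled) in 100 mM sodium acetate pH 7 with compound, fibrillization induced by 20 uM heparin for 6 hr at 37 C. Thioflavin T (30 uM) added, fluorescence read after 1 hr (ex 450, em 510 nm).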
TR SRC2 fluor cs – Total Fluorescence Counterscreen for Inhibitors of the Interaction of Thyroid Hormone Receptor and Steroid Receptor Coregulator 2; AID 1479, 2009; TRb/SRC2 Texas Red total fluorescence interference; Potency, µM (highest dose often 106 µM); 280,000 compounds, 0.29% hits; active = well fitted curve in either direction with a large enough effect; inconclusive = small, poorly fitted or top-dose-only effect
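Human TRβ ligand-binding domain (0.6 uM) and Texas Red SRC2 peptide (20 nM) in Tris buffer with 1 uM T3 and 5% DMSO were incubated with pinned compound for 5 hr at ambient temperature. Total fluorescence was computed as S + 2P (555/632 nm).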
Tau fibril FP – qHTS for Inhibitors of Tau Fibril Formation, Fluorescence Polarization; K18 P301L tau heparin fibrillization, Alexa594 FP, 6 h; 280,000 compounds, 0.39% hits; AID 1468, 2008; Microtubule-associated protein tau (Homo sapiens), P10636; Potency, µM (highest dose often 57.7 µM), hits mostly inhibitors; note: nearly all actives have a fitted effect of over 55% in size
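Human tau K18 […] P301L fragment, 15 uM unlabeled plus 0.24 uM Alexa 594-labeled tau (final), with compound and 20 uM heparin in 100 mM sodium acetate pH 7; 6 hr at 37 C, then Alexa 594 FP read.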
TRb SRC2 PPI – qHTS for Inhibitors of the Interaction of Thyroid Hormone Receptor and Steroid Receptor Coregulator 2. TRbeta-SRC2 peptide binding, fluorescence polarization; receptor liganded with 1 µM T3. Potency, µM (top dose mostly 106 µM), most hits filed as inhibitors. 280,000 compounds, 0.065% hits. AID 1469, 2008; note: nearly all actives have a fitted effect of over 50% in size
Target sequence (P10828 whole entry, looked up): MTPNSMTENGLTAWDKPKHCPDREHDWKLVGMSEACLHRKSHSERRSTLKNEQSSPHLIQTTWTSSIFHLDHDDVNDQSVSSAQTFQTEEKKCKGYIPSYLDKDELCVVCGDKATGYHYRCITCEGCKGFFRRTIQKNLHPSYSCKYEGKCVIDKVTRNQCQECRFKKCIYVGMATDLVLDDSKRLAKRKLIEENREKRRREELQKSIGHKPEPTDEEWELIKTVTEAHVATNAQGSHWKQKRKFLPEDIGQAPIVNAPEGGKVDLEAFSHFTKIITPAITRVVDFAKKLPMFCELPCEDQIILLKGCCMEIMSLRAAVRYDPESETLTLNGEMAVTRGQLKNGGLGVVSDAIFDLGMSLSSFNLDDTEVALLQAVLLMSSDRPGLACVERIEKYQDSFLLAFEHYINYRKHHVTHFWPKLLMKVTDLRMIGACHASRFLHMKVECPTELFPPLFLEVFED
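Binding of a 20-amino-acid Texas Red SRC2 peptide (20 nM) to TRb ligand-binding domain (0.6 uM) with agonist T3 at 1 uM was followed by fluorescence polarization after a 5 hr room-temperature incubation.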
Tau fluor cs – Counterscreen qHTS for Inhibitors of Tau Fibril Formation, Fluorescence Polarization; AID 1463, 2008; tau K18 P301L (four-repeat tau fragment) Alexa594 fluorescence, heparin fibrillization; Potency, µM (top dose mostly 57.7 µM); 280,000 compounds, 0.93% hits; note: nearly all actives have a fitted effect of over 55% in size
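Human K18 P301L tau (15 uM unlabeled plus 0.24 uM Alexa 594-labeled, final) in 100 mM sodium acetate pH 7 was mixed with compound and 20 uM heparin and incubated 6 hr at 37 C.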
Each line names hits and unclear results; the compound was inactive in the other large screens; [ ] = another dose, or the depositor's remark. The list is not random: actives were taken first. Their share in the collection is about 4.6%. Unless noted, calls come from the whole dose curve; as a rule, active = well fitted curve in the direction sought with a large enough effect; inconclusive = small, poorly fitted or top-dose-only effect, or another doubt; inactive = no such curve, though single readings can be large; an effect the other way counts as inactive or inconclusive.

C/C(=C\C(=O)c1cccnc1)Nc1ccc(O)cc1	Tau fibril ThT inconclusive, TRb SRC2 PPI 14µM
COC(=O)N=Nc1c(O)[nH]c2ccc(Br)cc12	Tau fibril ThT inconclusive (no result: PNC inhibitor)
Cc1cc2cc(C(c3nnnn3Cc3ccco3)N3CCCCC3)c(=O)[nH]c2cc1C (stereo not given)	Tau fibril ThT inconclusive
O=c1/c(=C/c2ccco2)sc2n1CN(c1cccc(Br)c1)CN=2	PNC inhibitor inconclusive
Cc1ccc(NCc2nnc(SCC(=O)NCCc3ccccc3)n2C)cc1	PNC inhibitor inconclusive
Cc1ccc(-c2nc3ccc([N+](=O)[O-])cc3[nH]2)cc1	Tau fibril ThT inconclusive, Tau fluor cs inconclusive (no result: PNC inhibitor)
Cc1c(N=NC2=C(O)CCCC2=O)c(=O)n(-c2ccccc2)n1C	Tau fibril ThT 14µM, Tau fibril FP inconclusive (no result: PNC inhibitor)
CCCCOc1ccc(Cl)cc1CSc1nnc(C)n1N	PNC inhibitor -97
NC(=O)c1ccc(N=Nc2c(O)c3ccccc3[nH]c2=O)cc1	Tau fibril ThT 0.5µM, Tau fibril FP inconclusive (no result: PNC inhibitor)
CCc1cc[n+](C2=C([O-])c3ccccc3C(=O)/C2=N\S(=O)(=O)c2cccs2)cc1	PNC inhibitor inconclusive, Tau fibril ThT 13µM, Tau fibril FP inconclusive, Tau fluor cs inconclusive
CCn1c2ccccc2c2cc(/C=N/NC(=O)c3cc(O)cc(O)c3)ccc21	none (no result: PNC inhibitor)
O=C(NC(=S)Nc1nc2c(s1)CCCC2)c1ccc(C(=O)c2ccccc2)cc1	PNC inhibitor -124
O=C(CSc1nc(O)c(C2CCCCC2)c(=O)[nH]1)Nc1ccc(Cl)cc1	PNC inhibitor -112
CC(=O)c1ccc(NC(=S)Nc2ccc(Br)c(Cl)c2)cc1	Tau fibril FP inconclusive, Tau fluor cs inconclusive (no result: PNC inhibitor)
CC(C)n1cc(/C=C2/NC(=O)N(c3cccc(Cl)c3)C2=O)c2ccccc21	PNC inhibitor -100
Cc1ccc(S(=O)(=O)NC(CC(=O)N2CCOCC2)c2ccco2)cc1 (stereo not given)	PNC inhibitor -91
O=c1oc2ccccc2cc1-c1nc2c(s1)CCCC2	Tau fibril ThT inconclusive
COc1ccc(C2=NN(S(C)(=O)=O)C(c3cn(-c4ccccc4)nc3-c3cccs3)C2)cc1 (stereo not given)	Tau fibril FP 20µM, Tau fluor cs inconclusive (no result: PNC inhibitor)
Cc1ccc(-n2ncc3c(Nc4cccc(C(F)(F)F)c4)ncnc32)cc1C	Tau fibril FP 10µM, TRb SRC2 PPI inconclusive, Tau fluor cs inconclusive (no result: PNC inhibitor)
O=C(Nc1ccc2c(c1)CCC2)c1cc(S(=O)(=O)Nc2ccc(F)cc2)c(Cl)cc1Cl	none
Cc1ccc(/C=C/C(=O)N2CCN(c3ccc(F)cc3)CC2)o1	none
O=C(CNC(=O)C(c1ccccc1)c1ccccc1)N/N=C/c1ccc(O)cc1O	Tau fibril ThT inconclusive, Tau fluor cs inconclusive (no result: PNC inhibitor)
CCOC(=O)c1ccc(N2C(=O)c3[nH]nc(-c4ccc(OC)cc4)c3C2c2cccc(O)c2)cc1 (stereo not given)	Tau fibril ThT inconclusive, Tau fibril FP 16µM, Tau fluor cs inconclusive (no result: PNC inhibitor)
O=C(c1cccn2c(=O)c3ccccc3nc12)N1CCN(c2ccccn2)CC1	PNC inhibitor inconclusive
CCN1C(=O)/C(=C/C=C2\C=CN(CC)c3ccccc32)SC1=S	Tau fibril ThT 2.24µM, Tau fibril FP inconclusive, Tau fluor cs inconclusive
Brc1ccc2[nH]c3c(N4CCc5ccccc5C4)ncnc3c2c1	Tau fluor cs 11µM[quencher]
N#CC1(C#N)C(c2ccccc2)OC23CCCCCC2C1(C#N)C(=N)O3 (stereo not given)	PNC inhibitor inconclusive, Tau fibril ThT inconclusive
COc1ccc(CNS(=O)(=O)c2csc(C(N)=O)c2)cc1OC	none (no result: PNC inhibitor)
COc1cc2c(-c3cc(Br)ccc3O)nc3c(c(C)nn3-c3ccccc3)c2cc1OC	none (no result: PNC inhibitor)
CCc1ccc(NS(=O)(=O)c2c(-c3ccccc3)csc2C(=O)OC)cc1	none (no result: PNC inhibitor)
CCOC(=O)c1cnc(SCc2nc(N)nc(Nc3ccc(C)cc3)n2)nc1N	PNC inhibitor -81.2, Tau fibril ThT inconclusive
O=C(COc1ccc(/C=N/NS(=O)(=O)c2ccccc2)cc1)Nc1cccc(Cl)c1	Tau fibril ThT inconclusive, Tau fluor cs 16µM[quencher]
Cc1c(Cl)cccc1NC(=O)CNc1cccc(S(=O)(=O)N(C)C)c1	none
Cc1cc([N+](=O)[O-])ccc1NCc1ccccc1	Tau fibril ThT inconclusive
O=C(NCc1ccco1)C(c1cccs1)N(C(=O)C1COc2ccccc2O1)c1cccc(O)c1 (stereo not given)	PNC inhibitor -116
Cc1cc(Nc2cccc(C(F)(F)F)c2)nc2ccc(NC(=O)Cc3ccc(Cl)cc3)cc12	Tau fibril ThT inconclusive, Tau fibril FP inconclusive, Tau fluor cs 7.94µM[quencher] (no result: PNC inhibitor)
COc1ccc(OC/C(O)=C(\C#N)c2nc3ccccc3[nH]2)cc1	none
N#CC1=C(N)Oc2cc3ccccc3cc2C1c1cccnc1 (stereo not given)	PNC inhibitor -90
O=C(O)/C=C/C(=O)Nc1ccc(OC(F)(F)Cl)cc1	none (no result: PNC inhibitor)
COc1ccccc1OCC(=O)OC/C(O)=C(\C#N)c1nc2ccccc2[nH]1	TR SRC2 fluor cs 2.5µM[quencher], TRb SRC2 PPI inconclusive
CCOC(=O)CCCCNCc1ccccc1	PNC inhibitor -100
Cc1ccc(CN2CCNC(=O)C2CC(=O)NC2CCCCCC2)o1 (stereo not given)	none (no result: PNC inhibitor)
Cc1[nH]c2ccccc2c1N=Nc1ccc(F)cc1	Tau fibril ThT 13µM, Tau fluor cs 14µM[quencher] (no result: PNC inhibitor)
COCCn1nnnc1CN(Cc1cc2cc(OC)c(OC)cc2[nH]c1=O)C1CCCC1	none
CC1=C(c2ccc(C)c(C)c2)S(=O)(=O)N=C1N1CCC(C(=O)Nc2cccc(F)c2)CC1	none (no result: PNC inhibitor)
CC(=O)CC(=O)Nc1ncccn1	none (no result: PNC inhibitor)
CC(=O)Nc1cc(NC(C)=O)c(N=Nc2ccccc2)cc1C	Tau fluor cs inconclusive (no result: PNC inhibitor, Tau fibril ThT)
O=C1NN(c2ccccc2)C(=O)/C1=C/c1ccc(Sc2ccc(Cl)cc2)o1	Tau fibril ThT 11µM, Tau fluor cs inconclusive (no result: PNC inhibitor)
C(=Nc1ccc(N2CCOCC2)cc1)c1c[nH]c2ccccc12	Tau fibril ThT 25µM, TRb SRC2 PPI inconclusive, Tau fluor cs inconclusive (no result: PNC inhibitor)
O=C(Oc1ccc([N+](=O)[O-])cc1)c1cccnc1	Tau fibril ThT inconclusive
CCOc1ccc(OCCCN(C)C)cc1	PNC inhibitor inconclusive
CC(=O)Nc1ccc(C2Sc3ccccc3NC3=C2C(=O)c2ccccc23)cc1 (stereo not given)	Tau fibril ThT inconclusive, Tau fibril FP inconclusive, Tau fluor cs 11µM[quencher] (no result: PNC inhibitor)
CC/C(=N\Nc1ccccc1[N+](=O)[O-])c1ccc(O)cc1	Tau fibril ThT 1.8µM, Tau fluor cs 4.5µM[quencher] (no result: PNC inhibitor)
